Test results published in PubChem BioAssay AID2254 (The Scripps Research Institute Molecular Screening Center, 2010).

assay: human RBBP9 inhibitor potency, late-stage follow-up, biochemical, gel-based ABPP, IC50 (AID 2254); settings: fluorophosphonate probe labeling of RBBP9; call rule not given here

IC50, inactive:
COc1ccc(C(=O)O/N=C(\C)c2nccs2)cc1 > 100 µM
C/C(=N\OC(=O)C1CCCCC1)c1nccs1 > 100 µM
C/C(=N\OC(=O)c1ccc(F)cc1)c1nccs1 > 100 µM
C/C(=N\OC(=O)c1ccc(Cl)cc1)c1nccs1 > 100 µM
CC1=CC(=NOC(=O)/C=C/c2ccccc2)C=C(C)C1=O > 100 µM
C/C(=N\OC(=O)c1ccccc1)c1nccs1 > 100 µM
COc1ccc(C(=O)ON=C2C=C(C)C(=O)C(C)=C2)cc1 > 100 µM
